The target in experiment [1] is PAS domain-containing serine/threonine-protein kinase (Homo sapiens) (UniProt Q96RG2). The settings on record: at 1 µM.
For experiment [2], the target named is Serine/threonine-protein kinase PAK 6 (Homo sapiens) (UniProt Q9NQU5). Particulars: at 1 µM.
Experiment [3] shares this target. The settings on record: at 10 µM.
The target in experiment [4] is PAS domain-containing serine/threonine-protein kinase (Homo sapiens) (UniProt Q96RG2). Particulars: at 10 µM.
Experiment [5] deals with Activated CDC42 kinase 1 (Homo sapiens) (UniProt Q07912). Particulars: at 1 µM.
Experiment [6] shares this target. The settings on record: at 10 µM.
Experiment [7] has as its target T1, Activin receptor type-1B (Homo sapiens) (UniProt P36896).
T1 sequence (whole entry): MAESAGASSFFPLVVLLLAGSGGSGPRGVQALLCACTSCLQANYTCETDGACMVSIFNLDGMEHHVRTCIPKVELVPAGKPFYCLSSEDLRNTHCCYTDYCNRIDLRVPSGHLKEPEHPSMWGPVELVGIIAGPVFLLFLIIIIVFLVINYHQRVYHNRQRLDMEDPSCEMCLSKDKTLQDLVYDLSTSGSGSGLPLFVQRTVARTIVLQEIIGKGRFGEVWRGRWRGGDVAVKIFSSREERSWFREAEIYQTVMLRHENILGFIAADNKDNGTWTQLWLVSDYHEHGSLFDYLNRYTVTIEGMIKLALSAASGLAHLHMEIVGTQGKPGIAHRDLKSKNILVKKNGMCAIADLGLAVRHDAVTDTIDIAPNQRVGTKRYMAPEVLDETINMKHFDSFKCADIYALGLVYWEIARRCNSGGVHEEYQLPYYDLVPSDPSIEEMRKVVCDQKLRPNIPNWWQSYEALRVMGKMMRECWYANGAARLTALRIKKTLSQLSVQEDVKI
The settings on record: at 1 µM.

Experiment [8] concerns the target T1, Activin receptor type-1B (Homo sapiens). The settings on record: at 10 µM.
In experiment [9] the target is T2, AMP-activated protein kinase (AMPK) alpha-1/beta-1/gamma-1 (Homo sapiens) (UniProt P54619+Q9Y478+Q13131). Particulars: at 1 µM.
For experiment [10], the target named is T2, AMP-activated protein kinase (AMPK) alpha-1/beta-1/gamma-1 (Homo sapiens). The settings on record: at 10 µM.
Experiment [11] has as its target T3, AMP-activated protein kinase, AMPK (Homo sapiens) (UniProt P54646+O43741+P54619+Q9UGJ0+Q9Y478+Q13131+Q9UGI9). Particulars: at 1 µM.
The target of experiment [12] is T4, NUAK family SNF1-like kinase 1 (Homo sapiens) (UniProt O60285).
T4 sequence (whole entry): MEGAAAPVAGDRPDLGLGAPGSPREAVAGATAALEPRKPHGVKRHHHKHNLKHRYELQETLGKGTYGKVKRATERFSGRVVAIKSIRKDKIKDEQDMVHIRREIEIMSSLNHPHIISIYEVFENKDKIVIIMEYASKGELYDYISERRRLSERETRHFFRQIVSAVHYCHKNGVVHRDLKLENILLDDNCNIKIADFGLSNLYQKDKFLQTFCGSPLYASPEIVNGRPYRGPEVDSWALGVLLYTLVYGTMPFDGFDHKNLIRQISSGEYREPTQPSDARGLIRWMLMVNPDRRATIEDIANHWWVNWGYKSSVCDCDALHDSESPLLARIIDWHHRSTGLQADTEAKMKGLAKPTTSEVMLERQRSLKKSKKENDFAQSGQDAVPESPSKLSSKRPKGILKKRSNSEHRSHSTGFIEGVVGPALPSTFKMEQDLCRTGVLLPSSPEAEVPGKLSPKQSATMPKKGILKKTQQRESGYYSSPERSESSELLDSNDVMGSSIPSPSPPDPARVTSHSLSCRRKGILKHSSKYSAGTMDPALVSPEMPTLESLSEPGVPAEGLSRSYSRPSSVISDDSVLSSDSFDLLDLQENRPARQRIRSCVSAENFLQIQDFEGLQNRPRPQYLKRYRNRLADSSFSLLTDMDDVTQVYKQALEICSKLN
The settings on record: at 1 µM.

In experiment [13] the target is T4, NUAK family SNF1-like kinase 1 (Homo sapiens). Particulars: at 10 µM.
The target in experiment [14] is T5, Mitogen-activated protein kinase kinase kinase 5 (Homo sapiens) (UniProt Q99683).
T5 sequence (whole entry): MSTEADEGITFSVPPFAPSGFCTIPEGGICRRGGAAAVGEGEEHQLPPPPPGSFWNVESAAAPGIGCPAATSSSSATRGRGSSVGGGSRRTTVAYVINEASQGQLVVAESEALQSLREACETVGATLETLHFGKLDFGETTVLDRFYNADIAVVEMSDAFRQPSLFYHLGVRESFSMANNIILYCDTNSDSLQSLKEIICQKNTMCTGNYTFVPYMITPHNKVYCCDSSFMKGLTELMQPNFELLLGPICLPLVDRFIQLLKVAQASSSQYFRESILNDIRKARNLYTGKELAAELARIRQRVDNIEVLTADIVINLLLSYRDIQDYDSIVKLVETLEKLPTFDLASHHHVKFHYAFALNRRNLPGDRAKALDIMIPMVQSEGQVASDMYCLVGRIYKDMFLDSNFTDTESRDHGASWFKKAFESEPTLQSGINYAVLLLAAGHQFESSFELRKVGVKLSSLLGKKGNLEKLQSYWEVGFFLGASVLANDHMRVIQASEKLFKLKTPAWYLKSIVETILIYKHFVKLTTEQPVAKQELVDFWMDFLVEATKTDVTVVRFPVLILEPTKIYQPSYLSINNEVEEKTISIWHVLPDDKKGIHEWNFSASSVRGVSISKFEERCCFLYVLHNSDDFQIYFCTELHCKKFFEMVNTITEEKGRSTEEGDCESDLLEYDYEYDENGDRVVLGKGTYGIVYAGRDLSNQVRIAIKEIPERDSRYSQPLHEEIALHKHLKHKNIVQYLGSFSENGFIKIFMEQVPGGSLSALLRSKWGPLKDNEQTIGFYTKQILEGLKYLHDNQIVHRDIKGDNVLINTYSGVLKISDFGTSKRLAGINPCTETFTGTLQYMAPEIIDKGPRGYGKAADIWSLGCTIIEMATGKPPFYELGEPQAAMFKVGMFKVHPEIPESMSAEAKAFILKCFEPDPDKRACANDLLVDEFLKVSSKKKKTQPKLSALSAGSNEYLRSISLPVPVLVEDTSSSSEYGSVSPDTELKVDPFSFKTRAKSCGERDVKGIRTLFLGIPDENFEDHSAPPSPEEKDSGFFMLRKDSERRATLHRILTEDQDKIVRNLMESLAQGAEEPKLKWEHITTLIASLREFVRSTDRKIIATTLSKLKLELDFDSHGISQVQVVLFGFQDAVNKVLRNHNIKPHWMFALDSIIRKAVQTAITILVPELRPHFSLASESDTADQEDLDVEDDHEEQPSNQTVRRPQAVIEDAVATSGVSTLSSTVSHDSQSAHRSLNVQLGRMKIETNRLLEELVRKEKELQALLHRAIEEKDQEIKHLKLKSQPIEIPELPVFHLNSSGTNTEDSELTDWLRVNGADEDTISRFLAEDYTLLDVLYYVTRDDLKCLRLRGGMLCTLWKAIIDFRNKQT
Particulars: at 1 µM.

The target of experiment [15] is Platelet-derived growth factor receptor alpha (Homo sapiens) (UniProt P16234). The settings on record: at 1 µM.
Experiment [16] addresses Serine/threonine-protein kinase PAK 5 (Homo sapiens) (UniProt Q9P286). The settings on record: at 1 µM.
For experiment [17] the target is unchanged. Particulars: at 10 µM.
The target of experiment [18] is ALK tyrosine kinase receptor (Homo sapiens) (UniProt Q9UM73). Particulars: at 1 µM.
For experiment [19] the target is unchanged. Particulars: at 10 µM.
Experiment [20] addresses T3, AMP-activated protein kinase, AMPK (Homo sapiens). The settings on record: at 10 µM.

Chain of Activated CDC42 kinase 1 (Homo sapiens) (Q07912 whole entry, looked up): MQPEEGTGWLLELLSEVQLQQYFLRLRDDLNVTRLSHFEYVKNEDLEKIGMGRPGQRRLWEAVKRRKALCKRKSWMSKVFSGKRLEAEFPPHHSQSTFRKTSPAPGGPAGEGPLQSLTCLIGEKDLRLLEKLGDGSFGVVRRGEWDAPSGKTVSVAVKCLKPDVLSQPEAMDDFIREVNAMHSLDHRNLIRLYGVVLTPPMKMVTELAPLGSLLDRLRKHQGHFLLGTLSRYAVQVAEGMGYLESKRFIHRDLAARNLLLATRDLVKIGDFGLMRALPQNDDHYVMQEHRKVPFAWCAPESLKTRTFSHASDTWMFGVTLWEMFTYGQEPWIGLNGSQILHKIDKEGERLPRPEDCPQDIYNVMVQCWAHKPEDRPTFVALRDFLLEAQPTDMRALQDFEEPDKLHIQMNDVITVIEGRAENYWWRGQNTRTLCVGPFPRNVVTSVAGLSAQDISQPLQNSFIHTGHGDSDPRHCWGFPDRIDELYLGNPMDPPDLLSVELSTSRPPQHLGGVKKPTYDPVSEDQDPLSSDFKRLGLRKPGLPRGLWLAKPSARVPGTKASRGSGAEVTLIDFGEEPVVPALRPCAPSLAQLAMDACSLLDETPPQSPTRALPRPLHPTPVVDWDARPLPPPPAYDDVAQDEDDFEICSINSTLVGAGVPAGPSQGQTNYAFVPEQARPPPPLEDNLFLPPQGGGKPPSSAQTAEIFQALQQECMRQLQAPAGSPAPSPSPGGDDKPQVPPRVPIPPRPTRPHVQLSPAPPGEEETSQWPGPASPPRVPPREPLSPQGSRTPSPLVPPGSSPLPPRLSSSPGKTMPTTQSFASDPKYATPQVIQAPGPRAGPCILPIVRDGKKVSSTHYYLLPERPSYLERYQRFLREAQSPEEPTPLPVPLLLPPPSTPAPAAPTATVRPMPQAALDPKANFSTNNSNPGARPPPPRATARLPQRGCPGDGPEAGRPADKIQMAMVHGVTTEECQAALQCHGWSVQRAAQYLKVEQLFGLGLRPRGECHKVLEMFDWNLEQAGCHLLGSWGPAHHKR
Chain of ALK tyrosine kinase receptor (Homo sapiens) (Q9UM73 19-1620 limits assumed): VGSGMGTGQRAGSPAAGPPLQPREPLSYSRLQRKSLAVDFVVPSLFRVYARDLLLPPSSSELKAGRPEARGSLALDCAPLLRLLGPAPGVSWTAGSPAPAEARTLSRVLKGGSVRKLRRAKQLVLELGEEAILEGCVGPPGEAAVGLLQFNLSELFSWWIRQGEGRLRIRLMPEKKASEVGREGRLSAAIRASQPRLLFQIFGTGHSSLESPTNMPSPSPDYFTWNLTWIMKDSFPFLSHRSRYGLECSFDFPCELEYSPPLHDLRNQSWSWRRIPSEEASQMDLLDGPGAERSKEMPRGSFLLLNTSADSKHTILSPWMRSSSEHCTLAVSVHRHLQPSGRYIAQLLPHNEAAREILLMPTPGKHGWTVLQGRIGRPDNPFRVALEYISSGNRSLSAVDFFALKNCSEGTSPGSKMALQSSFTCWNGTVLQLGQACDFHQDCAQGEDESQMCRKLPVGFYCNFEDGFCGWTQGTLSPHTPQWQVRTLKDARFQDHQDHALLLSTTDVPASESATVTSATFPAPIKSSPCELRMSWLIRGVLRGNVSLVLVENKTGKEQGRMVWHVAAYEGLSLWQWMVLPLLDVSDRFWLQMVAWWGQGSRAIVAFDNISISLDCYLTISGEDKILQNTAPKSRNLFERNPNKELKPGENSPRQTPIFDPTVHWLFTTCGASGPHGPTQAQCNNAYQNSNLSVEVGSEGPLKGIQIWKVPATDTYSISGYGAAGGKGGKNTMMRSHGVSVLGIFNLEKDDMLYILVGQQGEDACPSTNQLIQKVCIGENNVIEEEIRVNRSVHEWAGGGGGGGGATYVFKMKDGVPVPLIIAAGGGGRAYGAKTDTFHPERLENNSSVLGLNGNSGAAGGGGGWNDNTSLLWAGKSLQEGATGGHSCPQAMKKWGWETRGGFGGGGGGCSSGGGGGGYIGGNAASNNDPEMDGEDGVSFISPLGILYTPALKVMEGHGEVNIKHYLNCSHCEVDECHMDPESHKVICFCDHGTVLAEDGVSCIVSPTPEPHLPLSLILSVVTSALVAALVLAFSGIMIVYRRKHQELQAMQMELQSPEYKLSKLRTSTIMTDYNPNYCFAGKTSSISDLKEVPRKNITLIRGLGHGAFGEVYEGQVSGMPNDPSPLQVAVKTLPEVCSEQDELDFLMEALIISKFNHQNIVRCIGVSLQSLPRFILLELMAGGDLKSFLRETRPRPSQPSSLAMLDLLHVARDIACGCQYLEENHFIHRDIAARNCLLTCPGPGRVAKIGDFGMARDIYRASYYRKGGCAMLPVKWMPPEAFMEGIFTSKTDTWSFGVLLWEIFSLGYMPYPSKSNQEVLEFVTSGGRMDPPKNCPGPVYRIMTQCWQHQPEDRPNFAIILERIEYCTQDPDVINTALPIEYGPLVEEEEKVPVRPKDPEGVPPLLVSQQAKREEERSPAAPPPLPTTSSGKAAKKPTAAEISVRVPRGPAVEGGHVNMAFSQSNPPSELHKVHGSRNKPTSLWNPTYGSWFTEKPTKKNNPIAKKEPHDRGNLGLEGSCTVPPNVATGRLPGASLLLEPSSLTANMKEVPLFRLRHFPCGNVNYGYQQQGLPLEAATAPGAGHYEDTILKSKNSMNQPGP
Chain of Serine/threonine-protein kinase PAK 6 (Homo sapiens) (Q9NQU5 whole entry, looked up): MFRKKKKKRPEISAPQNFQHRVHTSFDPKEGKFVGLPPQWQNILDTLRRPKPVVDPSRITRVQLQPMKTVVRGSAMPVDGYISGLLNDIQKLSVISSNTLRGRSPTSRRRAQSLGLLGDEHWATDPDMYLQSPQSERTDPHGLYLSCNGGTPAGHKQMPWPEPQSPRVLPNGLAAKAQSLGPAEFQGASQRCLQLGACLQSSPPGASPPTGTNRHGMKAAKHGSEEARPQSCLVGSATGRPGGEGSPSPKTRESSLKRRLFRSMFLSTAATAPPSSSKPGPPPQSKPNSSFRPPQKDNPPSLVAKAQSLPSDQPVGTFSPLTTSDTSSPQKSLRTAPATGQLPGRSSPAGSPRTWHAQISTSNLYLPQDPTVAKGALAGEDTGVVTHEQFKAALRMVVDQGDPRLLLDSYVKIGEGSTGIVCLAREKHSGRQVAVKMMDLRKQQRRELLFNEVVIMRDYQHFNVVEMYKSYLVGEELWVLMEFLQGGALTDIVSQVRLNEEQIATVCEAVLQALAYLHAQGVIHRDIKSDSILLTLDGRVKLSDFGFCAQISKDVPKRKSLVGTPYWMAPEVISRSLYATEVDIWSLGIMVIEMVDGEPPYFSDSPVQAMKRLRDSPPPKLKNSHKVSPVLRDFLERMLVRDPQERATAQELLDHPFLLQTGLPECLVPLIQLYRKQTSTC
Chain of Serine/threonine-protein kinase PAK 5 (Homo sapiens) (Q9P286 whole entry, looked up): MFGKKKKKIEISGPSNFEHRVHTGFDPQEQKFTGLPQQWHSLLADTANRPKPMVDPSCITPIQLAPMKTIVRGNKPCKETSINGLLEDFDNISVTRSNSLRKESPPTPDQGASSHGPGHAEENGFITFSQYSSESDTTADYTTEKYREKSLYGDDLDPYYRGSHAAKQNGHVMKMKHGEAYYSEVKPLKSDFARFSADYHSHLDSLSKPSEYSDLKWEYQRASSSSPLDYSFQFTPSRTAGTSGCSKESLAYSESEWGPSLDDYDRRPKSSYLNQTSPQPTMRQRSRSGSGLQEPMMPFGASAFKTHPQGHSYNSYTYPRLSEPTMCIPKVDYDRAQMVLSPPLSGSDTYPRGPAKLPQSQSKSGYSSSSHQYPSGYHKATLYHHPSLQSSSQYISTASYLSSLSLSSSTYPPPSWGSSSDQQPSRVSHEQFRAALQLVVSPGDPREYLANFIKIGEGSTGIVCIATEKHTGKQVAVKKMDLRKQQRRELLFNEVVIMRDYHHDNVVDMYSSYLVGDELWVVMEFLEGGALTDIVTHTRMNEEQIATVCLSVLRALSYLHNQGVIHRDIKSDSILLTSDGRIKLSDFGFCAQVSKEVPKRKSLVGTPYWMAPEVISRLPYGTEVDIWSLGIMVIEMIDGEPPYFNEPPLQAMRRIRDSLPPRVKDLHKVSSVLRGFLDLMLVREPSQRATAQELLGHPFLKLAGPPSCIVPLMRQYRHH
Chain of Platelet-derived growth factor receptor alpha (Homo sapiens) (P16234 whole entry): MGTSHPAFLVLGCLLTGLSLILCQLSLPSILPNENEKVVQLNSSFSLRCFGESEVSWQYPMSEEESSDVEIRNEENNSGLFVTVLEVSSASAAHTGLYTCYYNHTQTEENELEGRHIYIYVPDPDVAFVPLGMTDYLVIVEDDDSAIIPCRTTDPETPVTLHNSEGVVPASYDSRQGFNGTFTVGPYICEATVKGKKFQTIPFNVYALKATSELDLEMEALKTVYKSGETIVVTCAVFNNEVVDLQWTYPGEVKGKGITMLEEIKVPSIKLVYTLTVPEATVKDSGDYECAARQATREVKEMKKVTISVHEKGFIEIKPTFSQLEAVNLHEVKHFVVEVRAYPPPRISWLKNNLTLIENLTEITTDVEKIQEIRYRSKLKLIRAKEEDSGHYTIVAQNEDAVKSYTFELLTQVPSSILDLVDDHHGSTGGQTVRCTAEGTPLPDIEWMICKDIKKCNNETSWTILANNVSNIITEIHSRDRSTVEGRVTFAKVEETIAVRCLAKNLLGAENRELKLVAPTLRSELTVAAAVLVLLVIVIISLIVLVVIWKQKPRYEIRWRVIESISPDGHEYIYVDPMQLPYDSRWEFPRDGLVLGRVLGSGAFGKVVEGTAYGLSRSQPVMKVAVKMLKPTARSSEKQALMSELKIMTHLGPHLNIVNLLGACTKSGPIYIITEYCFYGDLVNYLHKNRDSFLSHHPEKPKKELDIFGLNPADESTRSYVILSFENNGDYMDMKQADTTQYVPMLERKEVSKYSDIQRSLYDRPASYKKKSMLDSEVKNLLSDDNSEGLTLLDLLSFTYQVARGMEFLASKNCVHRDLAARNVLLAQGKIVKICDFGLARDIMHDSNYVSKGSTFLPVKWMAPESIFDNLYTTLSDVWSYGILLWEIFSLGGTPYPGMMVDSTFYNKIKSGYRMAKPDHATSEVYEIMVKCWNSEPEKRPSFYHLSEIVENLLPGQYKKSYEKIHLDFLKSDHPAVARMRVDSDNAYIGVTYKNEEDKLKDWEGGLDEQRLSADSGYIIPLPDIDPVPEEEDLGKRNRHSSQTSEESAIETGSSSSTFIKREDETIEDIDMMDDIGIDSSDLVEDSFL

Take `O=C(Nc1cccc(Nc2nccc(Nc3cccc(C(F)(F)F)c3)n2)c1)C1CC1`: the residual activity in experiment [1] was 75%.

Regarding `CC(C)(C)c1cc(C=C(C#N)C#N)cc(Br)c1O`, the residual activity in [2] came to 111%; in experiment [3] it was 96%; in experiment [1], 80%; in experiment [4], 44%; in experiment [5], 106%; in [6] it was 73%. For the same molecule, the residual activity in [7] came to 114%; in [8], 48%; in experiment [9], 110%; in experiment [10], 53%; in experiment [11] it was 97%; in experiment [12] it was 116%. In addition, the residual activity came to 106% in [13], 108% in [14] and 120% in experiment [15].

For `N#CC(C#N)=C(N)/C(C#N)=C/c1ccc(O)cc1`, the residual activity in [1] was found to be 99%.

As for `Ic1cccc(CSc2nnc(-c3ccncc3)o2)c1`, the residual activity in experiment [1] amounted to 108%.

For the molecule `O=c1c(-c2ccc(F)cc2)c(-c2ccncc2)[nH]n1-c1ccc(Cl)cc1`, in experiment [1], the residual activity stood at 135%.

For the molecule `Nc1ncnc2[nH]nc(Nc3ccc(F)cc3)c12`, the residual activity in [1] was 92%.

On to `CC[n+]1c(/C=C/N(C)c2ccccc2)n(-c2ccccc2)c2ccc(-c3nc4ccccc4s3)cc21`, for which the residual activity in [1] was 80%.

Turning to `O=[N+]([O-])/C=C/c1ccc2c(c1)OCO2`, the residual activity in [16] is 103%; in experiment [17], 92%; in [3], 102%; in experiment [1] it was 107%; in experiment [4], 87%; in [5], 83%. The residual activity in [6] turned out to be 69%; in [18], 84%; in [19], 101%; in experiment [7] it was 133%; in experiment [8], 93%; in experiment [9] it was 89%. Moreover, the residual activity in [10] came to 80%; in [11] it was 101%; in [20], 78%; in [12], 107%; in experiment [13], 87%; in experiment [14], 109%. Besides, in experiment [15], the residual activity was determined as 114%.

On to `NC(=O)Nc1sc(-c2ccc(F)cc2)cc1C(N)=O`, for which, in [1], the residual activity was determined as 107%.

Consider `NC(=O)c1ccc2[nH]c(-c3ccc(Oc4ccc(Cl)cc4)cc3)nc2c1`, for which the residual activity in [1] turned out to be 134%.

As for `COc1cc2ncnc(Nc3ccc(O)c(Br)c3)c2cc1OC`, in [1], the residual activity came out at 73%.

As for `O=C1NC(=O)c2c1c1c3ccccc3n3c1c1c2c2ccccc2n1C1CCC3O1`, the residual activity in experiment [2] came out at 19%; in experiment [3] it was 15%; in [5], 8%; in experiment [6], 13%; in experiment [18] it was 81%; in experiment [19], 79%. The residual activity in experiment [7] turned out to be 90%; in experiment [8], 93%; in [9], 74%; in [10], 71%; in [11] it was 55%; in experiment [20], 68%. Moreover, the residual activity is 39% in experiment [12], 48% in [13], 96% in [14] and 93% in experiment [15].

Regarding `C[C@@H](N)[C@H]1CC[C@H](C(=O)Nc2ccncc2)CC1`, the residual activity in [1] came out at 82%.

Consider `COc1ccc(CNC(=O)Nc2ncc([N+](=O)[O-])s2)cc1`, for which, in experiment [1], the residual activity turned out to be 133%.

As to `COc1ccc2c(c[n+](C)c3c4cc5c(cc4ccc23)OCO5)c1OC`, the residual activity in [17] was determined as 87%; in experiment [2], 99%; in experiment [3], 61%; in experiment [1], 70%; in [4] it was 61%; in experiment [5], 84%. Moreover, the residual activity in experiment [6] was 68%; in [19] it was 65%; in [7] it was 132%; in experiment [8], 94%; in experiment [9] it was 96%; in [10] it was 66%. In addition, the values for the residual activity in experiment [11] and in [20] were 89% and 60%, respectively.

For the origin of these results see ChEMBL document CHEMBL2218924, “A broad activity screen in support of a chemogenomic map for kinase signalling research and drug discovery” (Biochem J, 2013).
